The campaign covered roughly 350,000 compounds. About 31,000 (8.9%) were called active. Another 15% or so got no clear call; they are omitted. Calls follow the shape of the dose curve; as a rule, active = well fitted inhibition curve with a large enough effect; inconclusive = small, poorly fitted or top-dose-only effect; inactive = no such curve, though single readings can be large or run the other way. For the sample, actives were picked, then their nearest neighbours and some compounds at random.
target: Histone-lysine N-methyltransferase EHMT2 (Homo sapiens) (UniProt Q96KQ7); test: qHTS Assay for Inhibitors of Histone Lysine Methyltransferase G9a; conditions: G9a H3K9 monomethylation, AlphaScreen, 2 h; series mostly up to 59 µM; activity, negative = inhibition: at the top concentration; also: nearly all actives have a fitted effect of over 75% in size
Sequence (Q96KQ7 913-1193 limits assumed): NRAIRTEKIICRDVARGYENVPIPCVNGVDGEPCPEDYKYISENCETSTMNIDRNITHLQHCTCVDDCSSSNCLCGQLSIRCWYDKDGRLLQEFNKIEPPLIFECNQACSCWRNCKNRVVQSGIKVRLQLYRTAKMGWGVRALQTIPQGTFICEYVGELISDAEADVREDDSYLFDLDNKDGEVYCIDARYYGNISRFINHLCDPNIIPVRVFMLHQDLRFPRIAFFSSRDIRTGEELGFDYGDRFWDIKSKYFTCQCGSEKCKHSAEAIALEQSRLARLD
Summary of the method: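 Chemiluminescent proximity detection of H3K9 monomethylation, read after 10 min bead incubation in the dark. Reaction: 20 nM G9a, 500 nM biotin-H3K9 peptide, 20 uM SAM cofactor, 2 h, room temperature, following 15 min enzyme-compound preincubation.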
% is scaled to controls: 0 for no effect and ±100 for the full control effect; potency is read from the fitted curve at half-maximal effect.

activity, negative = inhibition, inactive:
COc1ccc(Cl)cc1N(C)C(=O)c1cc2c(=O)oc3ccc(C)cc3c2s1 4.3%
CCOc1ccc(NC(=O)C(CC(C)C)N2Cc3ccccc3C2=O)cc1 (centres undefined) 3.11%
CCOc1ccc(S(=O)(=O)N(CC(=O)NCCSCc2ccc(C)cc2)c2ccccc2)cc1 0.479%
Cc1ccc(NC(=O)C2CCN(S(=O)(=O)c3cc(-c4noc(C)n4)ccc3C)CC2)c(C)c1 2.07%
CCCS(=O)(=O)Nc1cccc(-c2cn3ccsc3n2)c1 -45.7%
O=C(Nc1cccc2cccnc12)c1cccc2c(Br)cccc12 -2.34%
COc1ccc(/C(C)=N\NC(=O)c2ccc(-c3ccccc3)cc2)c(F)c1 40.6% [at 102 µM]
Cc1ccc(C(=O)Nc2ncccc2C)cc1S(=O)(=O)N1CCOCC1 22.2% [at 12.7 µM]
Cc1cc(C)nc(NC(=O)C(C)N2C(=O)c3ccccc3C2=O)n1 (centres undefined) -3.61% [at 102 µM]
Cc1ccccc1-n1c(SCC(=O)NCc2cccs2)nnc1-c1ccncc1 2.97% [at 102 µM]
COc1ccc(C(=O)Nc2ccc(CN3CCOCC3)cc2)cc1 39.7% [at 12.7 µM]
Cc1ccc(-n2ccc(=O)c(C(=O)O)n2)cc1 -6.92%
Cc1[nH]c2ccccc2c1/C=C(/C#N)C(=O)NC(C)C 6.08% [at 102 µM]
O=C(Nc1ccc(S(=O)(=O)NCC2CCCO2)cc1)c1ccc(F)cc1 (centres undefined) -3.3% [at 102 µM]
CN(CC#CCC(c1ccccc1)c1ccccc1)C(C)(C)C -1.78%
Cc1nnc(SCc2cc(=O)c3cc(F)ccc3[nH]2)n1C -1.44%
CC1CC1C(=O)OCC(=O)Nc1cccc(F)c1 (centres undefined) 17.7% [at 2.33 µM]
COc1ccccc1CNC(=O)c1ccccc1NC(=O)c1nsc2ccccc12 -2.06%
CCc1ccc(S(=O)(=O)Nc2cc3c(C(=O)OCc4ccccc4)c(C)oc3c3ccccc23)cc1 -32.7%
CC1CCN(S(=O)(=O)c2ccc3c(ccn3CC(=O)O)c2)CC1 1.09% [at 102 µM]
NS(=O)(=O)c1ccc(CCNC(=O)COC(=O)COc2cccc(C(F)(F)F)c2)cc1 -4.95% [at 12.7 µM]
C=CCn1c(CCc2ccc(OC(C)C)cc2)n[nH]c1=S 9.89% [at 102 µM]
CC(=O)Nc1ccc(OCC(O)CN2CCN(c3ccccc3Cl)CC2)cc1 (centres undefined) 6.83%
COc1ccc(NC(=O)c2cc(-c3ccc(C)cc3)on2)cc1 -5.29% [at 0.501 µM]
COCCN(Cc1ccco1)C(=O)Cn1ncc2c([nH]c3ccccc32)c1=O -4.69%
CCC(=O)N1c2ccccc2CC1C(=O)N1CCN(c2ccccc2)CC1 (centres undefined) -1.15%
CC(C)(C)c1ccc(S(=O)(=O)N2CCN(C(=O)c3ccc4c(c3)C(=O)N(Cc3ccncc3)C4=O)CC2)cc1 -9.64% [at 102 µM]
COc1cccc(N2CC(C(=O)NCc3n[nH]c(=O)c4ccccc34)CC2=O)c1 (centres undefined) -7.83% [at 2.33 µM]
Cc1ccc(Cc2nnc(SCC(=O)Nc3ccc(C)cc3C)[nH]c2=O)cc1 -35.1% [at 102 µM]
COc1ccc(OCCCCN2CCC(C)CC2)cc1 5.74% [at 102 µM]
Cc1cc(C)c(CN2CCN(C(=O)Cn3ccc(NC(=O)OCc4ccccc4)nc3=O)CC2)c(C)c1 -47.4% [at 0.501 µM]
CCOC(=O)c1cc(-c2ccccc2)n(CCC(=O)Nc2ccccc2CC)c1C -12%
O=C1CCCC(O)=C1C=NCCc1ccccc1 -16.2%
O=C(CN1CCOC1=O)N1CCCC(Nc2ccc(F)c(F)c2)C1 (centres undefined) 10.1%
O=C(CNc1cccc(S(=O)(=O)N2CCCCC2)c1)Nc1ccccc1F 14.7% [at 12.7 µM]
Cc1cc(/C=C2/SC(=O)N(CC(=O)OC(C)C)C2=O)c(C)n1C 19.4% [at 12.7 µM]
Cc1ccc(CSc2nc3cccnc3n2Cc2ccc(C(=O)NC3CC3)cc2)cc1 10.3%
O=C(c1cc(-c2ccc(O)cc2)on1)N1CCOCC1 -6.36%
CCc1noc(C)c1C(=O)N1CCCSC1=Nc1ccccc1OC -2.08% [at 102 µM]
Cc1cc2nc3n(c2cc1C)CC1CC(C(=O)NCCC(C)C)N(C)C31 (centres undefined) 5.1% [at 12.7 µM]
CCOC(=O)c1c(NC(=O)CSc2cn(CCNC(=O)c3cccc(C(F)(F)F)c3)c3ccccc23)sc2c1CCC2 -9.5%
CCS(=O)(=O)c1ncc(N(Cc2ccc(F)cc2)Cc2ccco2)c(C(=O)Nc2cc(C)ccc2C)n1 3.17%
CC(NS(=O)(=O)c1ccc(OCC(=O)N2CCCC2)cc1)c1ccccc1 (centres undefined) 3.21% [at 102 µM]
Cc1cccc(C(=O)Nc2ccccc2-c2nnn(CC(=O)Nc3ccc4c(c3)OCCO4)n2)c1 48.1% [at 12.7 µM]
CCCNC(=O)C1CCC(Cn2c(=O)c3sccc3n(Cc3ccccc3F)c2=O)CC1 (centres undefined) 9.39%
COc1ccc(C(CC(=O)N2CCN(c3ccccc3)CC2)c2c(O)cc(OC)cc2OC)cc1 (centres undefined) -0.615% [at 12.7 µM]
O=C(NCCc1csc(-c2ccc(C(F)(F)F)cc2)n1)C(=O)Nc1ccc(F)c(Cl)c1 12.8%
COC(=O)C1=C(C(=O)OC)[C@@H]2N(C)c3ccccc3[C@@]23C[C@@H](C(=O)OC)N(C(C)=O)C3=N1 16.1%
C=CCn1c(SCC(=O)NCCCO)nc2sc3c(c2c1=O)CCC3 29.7% [at 102 µM]
O=C(Nc1ccccc1Br)c1cc(CN2CCCC2)on1 -5.99%
CCN(CC)C(=O)CSc1nc2cc3c(cc2c(=O)n1CCCC(=O)NCc1ccc2c(c1)OCO2)OCO3 0.103%
COc1ccc(OCCn2cc(C(=O)C3CCCCC3)c3ccccc32)cc1 29.3%
CCN(CC)S(=O)(=O)c1ccc(-c2cn3ccc(C)cc3n2)cc1 4.83% [at 0.501 µM]
COc1cccc(NC(=O)CN(C)C(=O)/C=C/c2cn(-c3ccccc3)nc2-c2cccs2)c1 -31.2% [at 102 µM]
COC(=O)c1c(NC(=O)CCCOc2ccccc2)sc2c1CCC(C)C2 (centres undefined) 45%
COc1ccccc1-n1ccnc(SCC(=O)NC2CCCCC2)c1=O -32.6% [at 102 µM]
Cc1ccc(S(=O)(=O)N(CC(=O)Nc2ccc(Cl)cc2Cl)c2ccccc2C)cc1 23.4%
Cc1ccc(NC(=O)CSc2nc(=O)n(CCN(C)C)c3c2CCCC3)c(C)c1 6.7% [at 0.501 µM]
C/C(=C/c1ccccc1)C(=O)N1CCN(c2ccccc2)CC1 -3.56% [at 102 µM]
CCCCN(C)CCCNC(=O)CN1N=C(c2ccc(OC)cc2)CCC1=O -8.59%
CC(C)(C)SCCNC(=O)c1cccc([N+](=O)[O-])c1 -0.0873%
COc1ccc(NC(=O)C2=CC(c3ccc(OC)c(OC)c3)=NS(=O)(=O)N2C)cc1 -137% [at 102 µM]
CCOC(=O)C1(CCOc2ccccc2)CCN(Cc2ccc(C#CCCO)cc2)CC1 -13.7% [at 102 µM]
CC1(C)NC(=O)N(CC(=O)N2CCN(S(=O)(=O)c3ccccc3F)CC2)C1=O 22.5% [at 12.7 µM]
Cc1ccc(S(=O)(=O)NCCN2CCOCC2)cc1C -19.4% [at 12.7 µM]
CC(OC(=O)c1ccc(S(=O)(=O)N2CCOCC2)cc1)c1ccccc1 (centres undefined) 30.1% [at 102 µM]
COc1ccc(C2(C)ON(c3ccccc3C(F)(F)F)C2=O)cc1 (centres undefined) 1.68% [at 2.33 µM]
O=c1cc(N2CCN(Cc3ccccc3)CC2)c(-c2ccccc2)n[nH]1 88.4%
O=C(NNC(=O)c1cccc(S(=O)(=O)Nc2ccc(Cl)cc2)c1)c1ccc(=O)[nH]c1 17.2% [at 12.7 µM]
CCc1ccc(NC(=O)c2cc(S(=O)(=O)N3CCCC(C)C3)cn2C)cc1 (centres undefined) -3.12%
Cc1c(C(=O)N2CCOCC2)[nH]c2ccc(OCc3ccccc3)cc12 -37.5% [at 12.7 µM]
Brc1ccc(-c2nn[nH]n2)cc1 9.86% [at 102 µM]
CCOC(=O)c1c(NC(=S)NC(=O)c2ccco2)sc2c1CCCC2 -1.7% [at 102 µM]
Cc1ccsc1C(=O)NCCc1ccco1 -0.499% [at 12.7 µM]
COc1ccccc1Nc1nnc(SC(C)C(=O)NC2CC2)s1 (centres undefined) -13.1% [at 12.7 µM]
CC(CN1CCOCC1)c1ccccc1 (centres undefined) -32%
Cc1ccsc1/C=C1\SC(N2CCOCC2)=NC1=O 12.5% [at 12.7 µM]
CC(=O)c1ccc(NC(c2ccc(F)cc2)c2nnc(-c3ccccc3)o2)cc1 (centres undefined) -36%

Potency, active:
O=C1CC(c2ccccc2)=NN1c1ccc([N+](=O)[O-])cc1 39.8 µM
Cc1cccc(C)c1NC(=O)COC(=O)c1c(C)nn(-c2ccccc2)c1C 11.2 µM
S=c1[nH]ccn1-c1ccc(Cl)cc1 3.98 µM
CCCNC(=O)c1c(N)n(-c2ccc(S(N)(=O)=O)cc2)c2nc3ccccc3nc12 50.1 µM
Cc1cc(C)n(-c2nc(O)cc(=O)[nH]2)n1 4.47 µM
Cc1cc(/C=C2/SC(=O)N(CC(=O)N3CCCC3)C2=O)c(C)n1C 50.1 µM
O=C1NC(c2ccncc2)Nc2sc3c(c21)CCCC3 (centres undefined) 28.2 µM
O=C(CSc1nc(-c2ccco2)cc(C(F)(F)F)n1)N1CCc2ccccc2C1 12.6 µM
Cc1ccc(S(=O)(=O)N2CCCCC2)cc1C(=O)N1CCN(CCO)CC1 11.2 µM
CCn1cc(C(=O)NCCCN2CCCCCC2)c(=O)c2cc(S(=O)(=O)N3CCc4ccccc4C3)ccc21 31.6 µM
CC(=O)NNC1=Nc2ccccc2N(C)C(C)C1 (centres undefined) 31.6 µM
COc1ccc(NC(=O)CSc2nnc(-c3ccccc3F)n2C2CC2)cc1S(N)(=O)=O 44.7 µM
COCc1ccc(C(=O)N2CCc3c([nH]c4ccccc34)C2c2ccccn2)s1 (centres undefined) 31.6 µM
CC(=O)c1sc(NC(=O)C2=NN(c3ccccc3)C(=O)CC2)nc1C 25.1 µM
COc1ccc(C(=O)NC(=O)CSc2nnc(-c3ccco3)n2-c2ccccc2)cc1 89.1 µM
COc1ccc(CC(=O)Nc2nnc3n2CCS3)cc1OC 12.6 µM
CC1(C(=O)NCCc2c[nH]c3ccccc23)C=CC2(CCCCC2)N1C(=O)c1ccccc1 (centres undefined) 79.4 µM
CNC(=S)N/N=C/c1ccc(N2CCOCC2)s1 28.2 µM
COc1ccc(CNC(=O)CSc2n[nH]c(N)n2)cc1OC 79.4 µM
Cc1nnc(SCC2=C(C(=O)O)N3C(=O)C(NC(=O)Cn4nc(C)c(Cl)c4C)C3SC2)s1 (centres undefined) 31.6 µM
CCCN(CCC)c1nc2c(C)cccn2c(=O)c1/C=C1/SC(=S)N(Cc2ccco2)C1=O 39.8 µM

Source: PubChem BioAssay AID504332 (National Center for Advancing Translational Sciences (NCATS), 2011)
